From PubChem BioAssay AID493201 (National Center for Advancing Translational Sciences (NCATS), 2011) come the findings set out here.

SMILES strings stand for the structures. Results filed as inconclusive are left out. Where a call stands in place of a potency, no number is given. Calls of active or inactive are those of the source. The call rests on the fitted dose curve; in most records, active means well fitted activation curve with a large enough effect; inconclusive means small, poorly fitted or top-dose-only effect; inactive means no such curve, though single readings can be large or run the other way.
Potency means the concentration at half of the fitted maximal effect.

A short description of this test: qHTS Assay for Identifying a Potential Treatment of Ataxia-Telangiectasia: Secondary assay (no NCS) hit validation.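 Further: phosphorylated KAP1 signal as a proxy for ATM-like kinase activity.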 The settings on record: A-T patient fibroblasts, AlphaLISA, no DNA damage added, 90 min; series mostly up to 76.9 µM. Put shortly:
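hTERT-immortalized A-T patient fibroblasts (F2112), 500 cells/well, exposed to compounds at up to 76.7 uM final without NCS at 37C. KAP-1 phosphorylation measured by AlphaLISA after lysis and 6 h detection at 25C.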
A general note: In qHTS, concentration-response curves come from the screen itself.
For the molecule `Clc1cccc(CN2CCC(Cc3ccccc3)CC2)c1`, the Potency entry is “inactive”.

On to `CNC(=O)c1ccc(-c2sc3nc(N4CCOCC4)c4c(c3c2N)CC(C)(C)OC4)o1`, for which the Potency was 29.2 µM (active).

For the molecule `C=CS(=O)(=O)c1sc(Cl)c(N2CCOCC2)c1[N+](=O)[O-]`, the Potency result is “inactive”.

For the molecule `CC1CCCC(C)N1CCCNC(=O)Cn1ncc2c3ccccc3n(C)c2c1=O` (centres undefined), the Potency is 14.6 µM (active).

For `COc1ccc(C2(C)CC(C)(C)Nc3ccccc32)cc1` (centres undefined), the Potency entry is “inactive”.

Consider `O=C(CSc1ccccn1)N/N=C/C=C/c1ccccc1`, for which the Potency entry is “inactive”.

With `C=CCOC(=O)C1=C[C@H](c2coc3ccccc3c2=O)C[C@H](OCc2ccc(CO)cc2)O1`, the Potency result is “inactive”.

For `COc1ccccc1Nc1nc(NCCCN(C)C)nc(N)c1[N+](=O)[O-]`, the Potency is 2.6 µM (active).

Consider `CCOC(=O)C1=C(C)N(c2ccc(OC)cc2)C(=O)/C1=C\c1ccc(O)c(OCC)c1`, for which the Potency entry was “inactive”.

As to `CC1=C/C(=C\C=C(C#N)C#N)N(C)c2ccccc21`, the Potency entry is “inactive”.

As for `CNC(=S)N(CCc1c(C)[nH]c2ccc(Cl)cc12)Cc1cccnc1`, the Potency entry was “inactive”.

Take `COc1ccccc1N1CCN(C(=O)c2cc(=O)c3c(C)cc(C)cc3o2)CC1`: the Potency entry is “inactive”.

In the case of `COc1cc(/C=C2\CCOC2=O)cc(OC)c1OC`, the Potency entry was “inactive”.

As for `CCC(=O)c1ccc2c(c1)OCCO2`, the Potency entry was “inactive”.

Consider `CCN(CC)S(=O)(=O)c1ccc(Cl)c(NC(=O)CCCCl)c1`, for which the Potency entry was “inactive”.

Take `CSc1nc2ccccc2nc1N(C)S(=O)(=O)c1ccc(C)cc1`: the Potency is 36.8 µM (active).

As to `CC(C)Nc1nc(Oc2ccc(=O)n(-c3ccccc3)n2)nc(N(C)C)n1`, the Potency entry is “inactive”.

As for `COc1ccc2nc(C)cc(Nc3ccc(C(=O)O)cc3)c2c1`, the Potency result was “inactive”.

For the molecule `Cc1ccc2c(c1)sc(=NC(=O)C1CC1)n2C`, the Potency result is “inactive”.

On to `COCCCNC(=O)c1c[nH]c2ccc(S(=O)(=O)N(C)c3ccccc3C)cc2c1=O`, for which the Potency entry is “inactive”.

For `CC1CC(C)CN(S(=O)(=O)c2ccc(C(=O)NCCCn3ccnc3)cc2)C1` (centres undefined), the Potency entry was “inactive”.

Turning to `CC1(C)CC2(CCO1)OC(=O)CC2C(=O)Nc1c(Cl)cccc1Cl` (centres undefined), the Potency result is “inactive”.

For the molecule `COc1ccc(-c2nn(C)c(=O)[nH]2)cc1`, the Potency result was “inactive”.

Regarding `CCOC(=O)Cn1c(-c2ccccc2)cc(SC)c(C#N)c1=O`, the Potency result was “inactive”.

For `O=C(CNCc1cccs1)Nc1ccc(OC(F)(F)F)cc1`, the Potency entry was “inactive”.

Regarding `CCc1ccc(C2c3[nH]c4ccccc4c3CCN2C(=O)c2cc[n+]([O-])cc2)cc1` (centres undefined), the Potency entry was “inactive”.

On to `Cc1cccc(C)c1NC(=O)COC(=O)c1cc(=O)c2ccccc2o1`, for which the Potency entry is “inactive”.

On to `CCN(c1ccccc1)S(=O)(=O)c1ccc(Cl)c(C(=O)N(CC2CCCO2)C2CCS(=O)(=O)C2)c1` (centres undefined), for which the Potency was 14.6 µM (active).

On to `CCS(=O)(=O)c1ccc(C(=O)Nc2ccccc2)c(Cl)c1Cl`, for which the Potency is 32.8 µM (active).

In the case of `COc1ccc(Oc2ncnc3c2oc2ccc(Br)cc23)cc1`, the Potency entry is “inactive”.

Consider `O=c1c(-c2ccc(Cl)cc2)c[nH]n1-c1ccccc1`, for which the Potency entry was “inactive”.

For `Cc1ccc(NC(=O)CSc2nnc([C@H](C)NC(=O)OC(C)(C)C)o2)c(C)c1`, the Potency result is “inactive”.

Regarding `O=C(O)CCC(=O)NN1C(=O)c2ccccc2NC1c1ccco1` (centres undefined), the Potency result was “inactive”.

As for `Cc1ccc(C(=O)Nc2sc3c(c2C(=O)O)CCCCC3)o1`, the Potency is 0.232 µM (active).
